Data published in PubChem BioAssay (EPA / NIEHS).
Calls of active or inactive are those of the source. How the source made its calls: active means hit-call score of the fitted dose curve at least 0.9, where 1 is the maximum; inactive means score below 0.9.

Experiments:
[1] = read-out: Urokinase-type plasminogen activator receptor (uPAR), PLAUR (gene 5329); experiment: BSK_4H_uPAR: BioMAP Diversity Plus: 4H Assay for Urokinase-type plasminogen activator receptor (uPAR) Biomarker Activity (AID 2283030); settings: primary human endothelial cells (HUVEC); actives raise or lower the signal
Procedure, shortened: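 Chemicals are dosed onto human vascular endothelial primary cells (umbilical vein). After 24 h, uPAR is read by ELISA. Gain or loss of signal is fitted relative to DMSO.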

[2] = read-out: Vascular endothelial growth factor receptor 2 (Homo sapiens) (UniProt P35968); experiment: BSK_4H_VEGFRII: BioMAP Diversity Plus: 4H Assay for Vascular endothelial growth factor receptor 2 (VEGFR2) Biomarker Activity (AID 2283031); settings: primary human endothelial cells (HUVEC); actives raise or lower the signal;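 on AC50: cell-surface VEGFR2 protein level quantified by ELISA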
Procedure, shortened: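 VEGFRII levels on human vascular endothelial primary cells were determined by ELISA at 24 hours post-dosing, with gain- or loss-of-signal fitted against DMSO controls.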

[3] = read-out: Human Leukocyte Antigen - DR isotype (HLADR), HLA-DRA (gene 3122); experiment: BSK_BE3C_HLADR: BioMAP Diversity Plus: BE3C Assay for Human Leukocyte Antigen - DR isotype (HLADR) Biomarker Activity (AID 2283032); settings: primary human bronchial epithelial cells; actives raise or lower the signal
Procedure, shortened: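 Human primary bronchial epithelial cells (BE3C system) exposed to compound for 24 hours; cell-surface HLA-DR measured by ELISA, fitted bidirectionally relative to DMSO. Total protein by SRB in parallel cultures tracked cytotoxicity.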

[4] = read-out: Vascular cell adhesion molecule 1 (VCAM1), VCAM1 (gene 7412); experiment: BSK_4H_VCAM1: BioMAP Diversity Plus: 4H Assay for Vascular cell adhesion molecule 1 (VCAM1) Biomarker Activity (AID 2283033); settings: primary human endothelial cells (HUVEC); actives raise or lower the signal
Procedure, shortened: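 Primary human umbilical vein endothelial cells, 4H stimulation system, treated for 24 h; cell-surface VCAM-1 quantified by ELISA. Bidirectional fitting against DMSO; cytotoxicity tracked by SRB total-protein staining in parallel cultures.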

[5] = read-out: Interferon-gamma inducible Protein 10 (IP10), CXCL10 (gene 3627); experiment: BSK_BE3C_IP10: BioMAP Diversity Plus: BE3C Assay for Interferon-gamma inducible Protein 10 (IP10) Biomarker Activity (AID 2283034); settings: primary human bronchial epithelial cells; actives raise or lower the signal
Procedure, shortened: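 Primary human bronchial epithelial cells, with IP-10 measured by ELISA 24 hours after chemical dosing. Bidirectional fit against DMSO; cytotoxicity checked by SRB total protein staining in parallel cultures.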

[6] = read-out: Monokine induced gamma interferon (MIG), CXCL9 (gene 4283); experiment: BSK_BE3C_MIG: BioMAP Diversity Plus: BE3C Assay for Monokine induced gamma interferon (MIG) Biomarker Activity (AID 2283035); settings: primary human bronchial epithelial cells; actives raise or lower the signal
Procedure, shortened: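 MIG level was determined by ELISA after 24 h chemical treatment of primary human bronchial epithelial cells. Values were fitted bidirectionally with DMSO as the negative control and activity baseline.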

[7] = read-out: Plasminogen activator inhibitor-1 (PAI1), SERPINE1 (gene 5054); experiment: BSK_BE3C_PAI1: BioMAP Diversity Plus: BE3C Assay for Plasminogen activator inhibitor-1 (PAI1) Biomarker Activity (AID 2283037); settings: primary human bronchial epithelial cells; actives raise or lower the signal
Procedure, shortened: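 Primary human bronchial epithelial cells (BE3C system) exposed 24 h; PAI-1 quantified by ELISA. Parallel sulforhodamine B staining of total protein flags cytotoxicity. Bidirectional fit versus DMSO.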

[8] = read-out: urokinase plasminogen activator (uPA), PLAU (gene 5328); experiment: BSK_BE3C_uPA: BioMAP Diversity Plus: BE3C Assay for urokinase plasminogen activator (uPA) Biomarker Activity (AID 2283038); settings: primary human bronchial epithelial cells; actives raise or lower the signal;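 further: uPA protein level quantified by ELISA in cell cultures; uPA read one day after compound addition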
Procedure, shortened: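 Measured by ELISA: uPA from human primary bronchial epithelial cells 24 h after chemical treatment. Values derive from bidirectional curve fitting with DMSO serving as negative control. Total protein by SRB staining in parallel wells flagged overt cytotoxicity.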

[9] = read-out: Urokinase-type plasminogen activator receptor (uPAR), PLAUR (gene 5329); experiment: BSK_BE3C_uPAR: BioMAP Diversity Plus: BE3C Assay for Urokinase-type plasminogen activator receptor (uPAR) Biomarker Activity (AID 2283039); settings: primary human bronchial epithelial cells; actives raise or lower the signal
Procedure, shortened: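 Primary human bronchial epithelial cells dosed for 24 h; uPAR quantified by ELISA with bidirectional fitting against DMSO. Overt cytotoxicity assessed in parallel cultures by SRB total-protein staining (0.1% SRB, 560 nm).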

[10] = read-out: Interleukin-6 (IL6), IL6 (gene 3569); experiment: BSK_CASM3C_IL6: BioMAP Diversity Plus: CASM3C Assay for Interleukin-6 (IL6) Biomarker Activity for (AID 2283040); settings: primary human coronary artery smooth muscle cells; actives raise or lower the signal
[11] = read-out: Tissue plasminogen activator (tPA), PLAT (gene 5327); experiment: BSK_BE3C_tPA: BioMAP Diversity Plus: BE3C Assay for Tissue plasminogen activator (tPA) Biomarker Activity (AID 2283041); settings: primary human bronchial epithelial cells; actives raise or lower the signal
Procedure, shortened: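 Primary human bronchial epithelial cells in the BE3C system, exposed to compound for 24 h. tPA was quantified by ELISA; DMSO served as baseline, with gain or loss of signal fitted. Cytotoxicity checked in parallel cultures by SRB total-protein staining.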

[12] = read-out: Interleukin-8 (IL8), CXCL8 (gene 3576); experiment: BSK_CASM3C_IL8: BioMAP Diversity Plus: CASM3C Assay for Interleukin-8 (IL8) Biomarker Activity (AID 2283042); settings: primary human coronary artery smooth muscle cells; actives raise or lower the signal;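 further: IL-8 protein level quantified by ELISA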
[13] = read-out: Human Leukocyte Antigen - DR isotype (HLADR), HLA-DRA (gene 3122); experiment: BSK_CASM3C_HLADR: BioMAP Diversity Plus: CASM3C Assay for Human Leukocyte Antigen - DR isotype (HLADR) Biomarker Activity (AID 2283043); settings: primary human coronary artery smooth muscle cells; actives raise or lower the signal;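 further: cell-surface HLA-DR protein level quantified by ELISA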
[14] = read-out: Macrophage colony-stimulating factor (MCSF), CSF1 (gene 1435); experiment: BSK_CASM3C_MCSF: BioMAP Diversity Plus: CASM3C Assay for Macrophage colony-stimulating factor (MCSF) Biomarker Activity (AID 2283044); settings: primary human coronary artery smooth muscle cells; actives raise or lower the signal;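 further: M-CSF protein amount quantified by ELISA after 24 h exposure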
[15] = read-out: Low-density lipoprotein receptor (LDLR), LDLR (gene 3949); experiment: BSK_CASM3C_LDLR: BioMAP Diversity Plus: CASM3C Assay for Low-density lipoprotein receptor (LDLR) Biomarker Activity (AID 2283045); settings: primary human coronary artery smooth muscle cells; actives raise or lower the signal;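 further: LDLR protein level on the cell surface quantified by ELISA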
[16] = read-out: Monocyte Chemoattractant Protein-1 (MCP1), CCL2 (gene 6347); experiment: BSK_CASM3C_MCP1: BioMAP Diversity Plus: CASM3C Assay for Monocyte Chemoattractant Protein-1 (MCP1) Biomarker Activity (AID 2283046); settings: primary human coronary artery smooth muscle cells; actives raise or lower the signal;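 further: MCP-1 level quantified by ELISA 24 h after dosing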
[17] = BSK_CASM3C_Proliferation: Cell Proliferation Assessment in the BioMAP Diversity Plus: CASM3C Assay (AID 2283047); settings: primary human coronary artery smooth muscle cells;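 further: sulforhodamine B total protein stain as relative cell number at 560 nm; sub-confluent cells exposed 48 h before staining; fitted both ways against DMSO so gain or loss of cell number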
[18] = read-out: Monokine induced gamma interferon (MIG), CXCL9 (gene 4283); experiment: BSK_CASM3C_MIG: BioMAP Diversity Plus: CASM3C Assay for Monokine induced gamma interferon (MIG) Biomarker Activity (AID 2283048); settings: primary human coronary artery smooth muscle cells; actives raise or lower the signal;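 further: MIG protein level measured by ELISA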
[19] = read-out: serum amyloid A (SAA), SAA1 (gene 6288); experiment: BSK_CASM3C_SAA: BioMAP Diversity Plus: CASM3C Assay for serum amyloid A (SAA) Biomarker Activity (AID 2283049); settings: primary human coronary artery smooth muscle cells; actives raise or lower the signal;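 further: SAA protein level quantified by ELISA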
[20] = read-out: Transforming growth factor beta 1 (TGFb1), TGFB1 (gene 7040); experiment: BSK_BE3C_TGFb1: BioMAP Diversity Plus: BE3C Assay for Transforming growth factor beta 1 (TGFb1) Biomarker Activity (AID 2283036); settings: primary human bronchial epithelial cells; actives raise or lower the signal
Procedure, shortened: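 Primary human bronchial epithelial cells dosed with chemical; TGF-b1 measured by ELISA 24 h after dosing. Bidirectional curve fitting against DMSO negative control; SRB total-protein staining in parallel cultures gauged cytotoxicity.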

Measured: AC50

FC(F)(F)C(F)(F)C(F)(F)C(F)(F)C(F)(F)C(F)(F)CC1CO1 (configuration not stated)
not listed: [20]
inactive: all other assays above

CCCCCCCCCCCCCCCC[N+](C)(C)Cc1ccccc1
active: [1] 5.78 µM | [2] 38.8 µM | [3] 2.19 µM | [4] 1.78 µM | [5] 2.47 µM | [6] 10 µM | [20] 20 µM | [7] 20 µM | [9] 9.42 µM | [10] 3.74 µM | [11] 7.03 µM | [12] 4.79 µM | [13] 2.56 µM | [14] 1.89 µM | [15] 9.64 µM | [16] 3.5 µM | [17] 1.29 µM | [18] 5.11 µM | [19] 2.59 µM

C#C[C@]1(O)CC[C@H]2[C@@H]3CCc4cc(OC)ccc4[C@H]3CC[C@@]21C
active: [3] 6.9 µM | [17] 0.253 µM
inactive: all other assays above

CS(C)(=O)=O
inactive: all assays above

C=C(C)C(=O)OCCC(F)(F)C(F)(F)C(F)(F)C(F)(F)C(F)(C(F)(F)F)C(F)(F)F
not listed: [20]
inactive: all other assays above

C=CC/C=C/C/C=C/C/C=C/C
active: [17] 0.108 µM
inactive: all other assays above
